Experimental findings from PubChem BioAssay are described below.

The source made the active and inactive calls.

One test has as its system XIP peptide (Xip251-270) binding. Description: small-molecule binders of XIP peptide, primary screen, biochemical, small-molecule microarray, fluorescence 635/667 nm, 0.1 µg/mL protein (AID 1182). The settings on record: fluorescent protein binding, 635 nm, higher = more signal, called active from +8 up or from −8 down.
Take `CCCCC(=C=CC[C@H](O)c1ccccc1OCCO)CCO`: the composite z-score is 1.47 (inactive).

With `CC1C2C(CCCO)=CC(C3C(=O)N(C)C(=O)C23)N1Cc1cccc(OC(F)(F)F)c1` (stereo unspecified), the composite z-score was 1.17 (inactive).

As to `C[C@]1(C(=O)O)c2ccccc2C(=O)N(Cc2cc(C(F)(F)F)cc(C(F)(F)F)c2)[C@H]1c1ccc(CO)cc1`, the composite z-score was 0.17 (inactive).

Turning to `OCCCc1cc[n+](Cc2cc3c(cc2Br)OCO3)cc1`, the composite z-score is 0.0084 (inactive).

On to `COc1cc(Cc2cc3c(c(CCc4ccccc4)n2)[Si](C(C)C)(C(C)C)O[C@H]3c2ccccc2)cc(OC)c1OC`, for which the composite z-score was 0.41 (inactive).

Consider `O=C1C2C=CC(C(O)C(c3ccccc3)c3ccccc3)N(Nc3ccccc3F)C2C(=O)N1c1ccccc1` (stereo unspecified), for which the composite z-score was 0.814 (inactive).

For the molecule `[N-]=[N+]=NCc1ccccc1[C@H]1OC(c2ccc(OCCCO)cc2)=N[C@@]1(CCS(=O)(=O)c1ccccc1)C(=O)NCCN1CCOCC1`, the composite z-score was -0.0093 (inactive).

For `COc1ccc(C(=O)Nc2ccc(CN3C(=O)[C@@]4(O[C@@H](CC(=O)N(CCO)Cc5ccccc5)[C@H]([Si](C)(C)c5ccc(OC)cc5)[C@H]4C)c4ccccc43)cc2)cc1`, the composite z-score is 1.96 (inactive).

Take `COc1ccc(C(=O)Nc2cccc(CN3C(=O)[C@]4(O[C@H](CC(=O)N(CCO)Cc5ccccc5)[C@@H]([Si](C)(C)c5ccc(OC)cc5)[C@@H]4C)c4ccccc43)c2)cc1`: the composite z-score is 0.256 (inactive).

For the molecule `C=CC[C@]1(C(=O)NCC(O)CO)N=C(c2ccc(OCCCO)cc2)O[C@H]1c1ccccc1CN=[N+]=[N-]` (stereo partly specified), the composite z-score is 0.513 (inactive).

Consider `O=C1C2C=CC(C(O)C3CC=CCC3)N(Nc3ccc([N+](=O)[O-])cc3)C2C(=O)N1c1ccccc1` (stereo unspecified), for which the composite z-score was 0.524 (inactive).

With `CCCCN1CC=CC23O[C@@H]4C=CCCOC(=O)C4[C@H]2C(=O)N(CCO)[C@@H]3C1=O` (stereo partly specified), the composite z-score was 0.61 (inactive).

For `COc1ccc([Si](C)(C)[C@@H]2[C@@H](CC(=O)N3Cc4ccccc4C[C@H]3CO)O[C@]3(C(=O)N(Cc4ccc(I)cc4)c4ccccc43)[C@H]2C)cc1`, the composite z-score is 0.153 (inactive).

In a further test the test system is XIP peptide (Xip251-270). Briefly: small-molecule binders of XIP peptide, primary screen, biochemical, small-molecule microarray, fluorescence 635/667 nm, 0.5 µg/mL protein (AID 1183). The settings on record: small-molecule microarray binding, fluorescence 635 nm; higher = more signal.
Consider `COC(=O)[C@@]1(Cc2ccc(F)cc2)[C@H]2c3cc(C(=O)N4CCCC4)n(CCSCCO)c3C[C@H]2CN1C(=O)c1ccccc1`, for which the composite z-score is -0.279.

With `C[N+](C)(C)CCCC[C@@H]1NC(=O)[C@H]2C[C@@H](C(=O)NCCCCCN)[C@@H](c3ccc(O)cc3)N2C1=O`, the composite z-score was determined as 0.69.

As to `COc1c(C)cc(-c2cc3c(c(CCc4ccccc4)n2)[Si](C(C)C)(C(C)C)O[C@H]3c2ccccc2)cc1C`, the composite z-score was 0.0209.

For `C=CCOC(=O)[C@H]1[C@@H]2C(=O)O[C@@H](c3ccccc3)[C@@H](c3ccccc3)N2[C@@H](c2ccc(OCCOC(=O)[C@H]3C[C@H]4C(=O)NCC(=O)N4[C@H]3c3ccc(O)cc3)cc2)[C@]12C(=O)Nc1ccccc12`, the composite z-score turned out to be 0.81.

With `CCCCCCc1nc(Cc2cc(OC)c(OC)c(OC)c2)c(C)c2c1[Si](C(C)C)(C(C)C)OC2`, the composite z-score came out at 0.0092.

For the molecule `CC[C@H]1C2=C3C(CC[C@H]4C(OCc5ccc(F)cc5C(F)(F)F)OC[C@](C)([C@@H]34)N(C(=O)OC(C)(C)C)C2)C(COC(C)=O)C1COC(C)=O` (stereo partly specified), the composite z-score stood at 0.633.

For the molecule `COCCOC(=O)N1C(=O)[C@@]2(c3cc(C#CCC(C(=O)OC)C(=O)OC)ccc31)[C@H](C(=O)N1CCc3cc(OC)c(OC)cc3C1)[C@H]1C(=O)O[C@H](c3ccccc3)[C@H](c3ccccc3)N1[C@@H]2c1ccccc1OCCO`, the composite z-score was found to be 0.733.

As to `C=C[C@@H](CO)NS(=O)(=O)c1ccc(Br)cc1`, the composite z-score is -1.58.

`[N-]=[N+]=NCc1ccccc1[C@H]1OC(c2ccc(OCCCO)cc2)=N[C@@]1(Cc1ccccc1N=[N+]=[N-])C(N)=O`: the composite z-score was determined as 0.599.

`COCCCNC(=O)[C@@]1(CCC(=O)OC(C)(C)C)N=C(c2ccc(OCCCO)cc2)O[C@H]1c1ccccc1`: the composite z-score worked out at 0.754.

On to `C=CCOC(=O)[C@@H]1[C@H]2C(=O)O[C@H](c3ccccc3)[C@H](c3ccccc3)N2[C@H](c2ccc(OCCOC(=O)[C@@H]3C[C@@H]4C(=O)N[C@@H](CC(C)C)C(=O)N4[C@@H]3c3ccc(O)cc3)cc2)[C@@]12C(=O)Nc1ccc(I)cc12`, for which the composite z-score was 0.761.

Take `CN1C2C=C(c3ccc(CO)cc3)C(C3C(=O)N(C(N)=O)C(=O)C32)C1C1CC1` (stereo unspecified): the composite z-score worked out at 0.0909.

`CC(C)(C)OC(=O)CC[C@@]1(C(=O)N2CCOCC2)N=C(c2ccc(OCCCO)cc2)O[C@@H]1c1ccccc1CN=[N+]=[N-]`: the composite z-score turned out to be 0.838.
